# Sampled rows, rich in hits. Any-hit rate of the full collection: about 5.7%.
# Giardia kill: kills Giardia lamblia; Giardia lamblia trophozoite viability; activity change, % at 7.66 µM, hits read low; 340,000 tested, 0.15% active; in the data active = activity change below about -80%; inconclusive = between about -30% and that limit;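 note: parasites exposed to compound for two days anaerobically before the ATP read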
#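 Trophozoites 100 cells/well + cpd; 48 hrs, 37 deg C, anaerobic. ATPLite 1-Step added, 15-30 min RT, luminescence read (ATP-based viability).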
# KB-3-1 tox: KB-3-1 parental cell cytotoxicity | KB-3-1 viability, CellTiter-Glo ATP luminescence, 72 h | Potency, µM (doses to about 46.1 µM), hits mostly cytotoxic | 400,000 tested, 1.4% active | AID 1347075; note: potency is the fitted concentration of half-maximal effect; nearly all actives have a fitted effect of over 60% in size
#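 Using CellTiter-Glo luminescence, growth of non-resistant KB-3-1 adenocarcinoma cells is assessed 72 h after pin-tool compound addition at 37 °C. Normalized responses across the concentration series yield fitted curves.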
# KB-V1 MDR tox: KB-V1 MDR subline cytotoxicity | KB-V1 MDR cells viability, CellTiter-Glo, 72 h | Potency, µM (titrated, usually from 46.1 µM), most hits filed as cytotoxic | 400,000 tested, 3.4% active | AID 1347076; note: potency is the fitted concentration of half-maximal effect; nearly all actives have a fitted effect of over 60% in size
#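 In this primary screen, KB-V1 cells overexpressing P-gp are incubated with library compounds (lowest to highest concentration) for 72 h at 37 degrees C before a luminescent ATP viability read.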
# A549 tox: A549 cytotoxicity, counter-screen for Nrf2 inhibitors; AID 504648; Potency, µM (titrated, usually from 46 µM), inactives show top-dose activity change, negative = cytotoxicity, most hits filed as inhibitors; 390,000 tested, 0.16% active; A549 ARE-Fluc cells, CellTiter-Fluor viability, 18-24 h; note: potency is the fitted concentration of half-maximal effect
#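 A549 ARE_Fluc cells in 5% FBS OPTI-MEM were exposed to compounds in concentration-response for 18-24 h at 37 deg C. Viability was read by CellTiter-Fluor fluorescence (Ex 405/Em 525) after 30 min, before the luciferase read.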
# PI4K2A block: PI4K2A (human) kinase inhibition | Q9BTU6 | purified PI4K2A, ADP-Glo luminescence, 1 h; stronger effect = lower value | activity change, negative = inhibition, % at 76.9 µM | 420,000 tested, 0.13% active; in the data active = activity change below about -50%; inconclusive = mostly about -30% to -49%;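 note: -100% = wells without enzyme as full effect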
# Target sequence (Q9BTU6 whole entry, looked up): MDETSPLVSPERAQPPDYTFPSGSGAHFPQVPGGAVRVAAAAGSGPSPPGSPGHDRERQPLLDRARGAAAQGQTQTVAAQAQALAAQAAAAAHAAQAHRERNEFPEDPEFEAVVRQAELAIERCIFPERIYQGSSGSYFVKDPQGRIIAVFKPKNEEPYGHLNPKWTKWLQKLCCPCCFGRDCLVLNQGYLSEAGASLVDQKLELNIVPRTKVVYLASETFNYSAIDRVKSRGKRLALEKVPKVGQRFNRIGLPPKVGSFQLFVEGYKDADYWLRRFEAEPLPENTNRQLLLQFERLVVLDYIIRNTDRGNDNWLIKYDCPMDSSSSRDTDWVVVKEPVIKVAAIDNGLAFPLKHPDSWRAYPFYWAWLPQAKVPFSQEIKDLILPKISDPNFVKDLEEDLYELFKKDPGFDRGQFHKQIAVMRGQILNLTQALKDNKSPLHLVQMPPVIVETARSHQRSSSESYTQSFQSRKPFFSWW
#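 ADP-Glo luminescence measured ADP generated by PI4K2A enzyme (4 ug/mL before mixing) with 1.2 mM PI substrate (pre-mix) and 300 microM ATP (pre-mix). Tris pH7.5 buffer with MgCl2, Triton X-100; 1 h reaction at ambient temperature.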
# Nrf2 inh: Nrf2 pathway inhibition. A549 ARE-Fluc reporter, luciferase luminescence, 18-24 h. Potency, µM (doses to about 46 µM), for inactives: at the top dose activity change, negative = inhibition, usual class: inhibitors. 360,000 tested, 2.1% active. AID 504444; note: potency is the fitted concentration of half-maximal effect; nearly all actives have a fitted effect of over 60% in size
#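 In this cell-based qHTS, ARE-driven firefly luciferase in A549 cells reports Nrf2 activity; the luminescent signal after BugLite lysis is the measured value, with a prior CellTiter-Fluor read for cell health.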
# * hit, by the source's call; i = inactive; ? = inconclusive; · = not tested or not shown. Unless noted, calls come from the whole dose curve; as a rule, active = well fitted curve in the direction sought with a large enough effect; inconclusive = small, poorly fitted or top-dose-only effect, or another doubt; inactive = no such curve, though single readings can be large; an effect the other way counts as inactive or inconclusive. Unless noted, % is set by controls: 0 for no effect and ±100 for the full control effect.
SMILES,Giardia kill,KB-3-1 tox,KB-V1 MDR tox,A549 tox,PI4K2A block,Nrf2 inh
CCCCCN(C(=O)CCC(=O)OCC(=O)N(C)c1ccccc1)c1c(N)n(CCCC)c(=O)[nH]c1=O,-1,i,i,0%,0,-2%
CCn1c(CSc2nc(C)cc(C)n2)nnc1SCC(=O)Nc1cccc2ccccc12,-6,i,i,9%,6,-6%
Clc1ccc(-c2nnc(-c3ccco3)nc2N2CCCCC2)cc1,-15,i,18µM*,0%,1,-5%
O=C(NC1CCCCCC1)c1ccc2c(c1)sc1nc(-c3ccc(F)cc3)cn12,·,·,·,11%,1,25%
Cc1nn(C)c(C)c1CN(C)C(=O)c1cnn2c1NC(c1ccccc1)CC2C(F)(F)F (stereo not drawn),1,i,?,-2%,1,?
COC(=O)[C@]12C[C@H](CC(=O)N3CCOCC3)C(=O)N(CCC3=CCCCC3)C1=C[C@H](C1CCCC1)O[C@@H]2C,·,·,·,·,1,·
CN(c1ccc(OCC(=O)Nc2nc3ccccc3s2)cc1)S(=O)(=O)c1ccccc1,-9,i,?,-16%,-8,?
CCOC(=O)c1ccc(N2C(=O)c3n[nH]c(C)c3C2c2ccc(OC)cc2OC)cc1 (stereo not drawn),27,?,?,?,-3,18µM*
C[C@@H]1CCN(C2CC2)S(=O)(=O)c2c(cccc2N2CC[C@H](O)C2)O1,·,·,·,·,3,·
COc1ccc(NC(=O)Cn2cnc3c(oc4ccccc43)c2=O)cc1OC,·,i,?,-15%,-1,-4%
O=C(NCCC1=CCCCC1)C(=O)NCC(c1ccco1)N1CCN(c2ccccc2F)CC1 (stereo not drawn),5,i,4.1µM*,-5%,-1,-15%
Cc1nnc(Sc2cc(NCCO)c([N+](=O)[O-])c3nonc23)s1,-5,i,?,26µM*,-19,?
O=C(c1cccc(C(F)(F)F)c1)N1CCOC12CCN(c1ncc(C(F)(F)F)cc1Cl)CC2,-1,i,i,-14%,-2,26µM*
COc1ccc(CNc2nc(S(=O)(=O)c3ccccc3)c(Cl)s2)cc1OC,-7,?,i,-22%,12,15µM*
C=CCNc1ncnc2c1cnn2-c1ccc(C)cc1C,-1,i,i,-5%,-8,9%
Cc1cc2c(s1)c1cnn(Cc3ccc(F)c(F)c3F)c(=O)c1n2C,·,·,·,2%,·,-4%
CC1CC(C)CN(c2oc(-c3ccco3)nc2C#N)C1 (stereo not drawn),-18,i,21µM*,0%,-1,1%
Cc1ccc(S(=O)(=O)Cc2ccc(C(=O)N3CCN(c4cccc(Cl)c4)CC3)o2)cc1,·,?,5.8µM*,-7%,-7,?
COc1ccc(C#Cc2cnc(Cl)c3cncnc23)cc1OC,i,·,·,10%,·,1%
Cc1cc2c(s1)c1cnn(Cc3ccc(C(C)C)cc3)c(=O)c1n2C,·,·,·,3%,·,-18%
O=C(Nc1noc2ccccc12)c1cccc(F)c1,·,·,·,1%,-26,?
Cc1cccc(CCNS(=O)(=O)c2ccc(S(=O)(=O)N3CCCCC3)cc2)c1,-12,i,i,-4%,-4,-16%
CC(NC(=O)CCc1ccccc1)c1cc2c(cc1Cl)OCCO2 (stereo not drawn),-20,?,21µM*,4%,0,-14%
Cc1ccc(NC(=O)c2ccc([N+](=O)[O-])o2)cc1C,-94*,18µM*,i,?,4,-7%
O=C(NCc1cccc(F)c1)c1cccc(OC2CCN(C(=O)C3CC3)CC2)c1,-20,?,?,-3%,-2,23µM*
SMILES,Giardia kill,KB-3-1 tox,KB-V1 MDR tox,A549 tox,PI4K2A block,Nrf2 inh
Fc1ccc2nc(Nc3nc4c(F)cccc4s3)sc2c1,6,i,?,11%,-1,5%
CCCN(CCC)c1nc(-c2ccccn2)nc2ccccc12,?,4.6µM*,2.9µM*,-18%,-8,18µM*
CCCCOC(=O)CCCCCCCCC(=O)OCCCC,·,·,·,·,-3,·
Cn1c(SCc2ccc(F)cc2)nnc1-c1cccs1,-3,i,16µM*,1%,0,·
O=C(CCNC(=O)c1ccc(Cl)cc1)NC1CCCCCC1,-25,·,·,-3%,3,14%
O=C(NCc1ccc(F)cc1)c1ccc(S(=O)(=O)N2CCCC2)cc1,·,i,?,·,-3,·
O=C(CC12CC3CC(C1)CC(CC(=O)N1CCCC1)(C3)C2)N1CCCC1,-27,i,15µM*,-4%,-3,·
COc1ccc(CNCc2cc3c(C(C)(C)C)nn(-c4ccccc4)c3[nH]c2=O)cc1,26,i,?,-25%,3,18µM*
CCOc1ccccc1C(=O)OCC(=O)Nc1cccc(S(=O)(=O)NC2=NCCCCC2)c1,-1,i,i,9%,3,2%
COc1ccc(S(=O)(=O)N2CCOCC2)cc1NC(=O)COc1ccc(C)cc1,-20,·,·,1%,-3,?
CCN(Cc1ccccc1)c1ccc(N=Nc2nn(C)c(C)c2[N+](=O)[O-])cc1,-20,?,6.5µM*,16µM*,-2,-25%
Cc1ccc(CNC(=O)c2cc3c(s2)-c2ccc(Cl)cc2SC3)cc1,·,i,i,2%,0,?
C(=C\c1nc2ccccc2o1)/c1ccc2c(c1)OCO2,·,i,i,·,·,·
COc1ccc(-n2c(C)nc3cc(C(=O)NCc4ccc5c(c4)OCO5)ccc32)cc1,10,i,i,-5%,3,-10%
CCOC(=O)N1CCN(C(=O)/C(=C/c2cccc3ccccc23)NC(=O)c2ccc(OC)c(OC)c2)CC1,21,i,4.6µM*,-4%,-2,-21%
Cc1ccc(-c2nc3ccccc3n2C)o1,-16,?,i,0%,?,?
CCOC(=O)c1c(C)[nH]c(C(=O)COC(=O)c2oc3ccc(OC)cc3c2C)c1C,3,16µM*,10µM*,-7%,2,4%

# Source: PubChem
